The structures appear in SMILES notation. Calls of active or inactive are those of the source. How the source made its calls: active means hit-call score of the fitted dose curve at least 0.9, where 1 is the maximum; inactive means score below 0.9.

In general, AC50 refers to the concentration giving half of the maximal activity seen.

Read-out in this test: Ezrin (EZR), EZR (gene 7430)
Briefly: LTEA_HepaRG_EZR: Life Technologies and Expression Analysis (LTEA) Assay for Ezrin (EZR) using HepaRG (AID 2283491). The note with it: mRNA level, 48 h; actives raise or lower the signal. As for the experimental part: It is a marker of Cellular remodeling.Data from the assay component LTEA_HepaRG_EZR was analyzed into 1 endpoint. This assay endpoint, LTEA_HepaRG_EZR, was analyzed with bidirectional fitting relative to DMSO as the negative control and baseline of activity. Using a type of inducible reporter, measures of mRNA induction for gain or loss-of-signal activity can be used to understand regulation of transcription factor activity. To generalize the intended target to other relatable targets, this assay endpoint is annotated to the membrane protein intended target family, where the subfamily is Cellular remodeling.
A total of 1060 chemcials from the ToxCast library were tested in eight-point concentration-response experiments. Cell culture and cytotoxicity assays were conducted at Thermo Fisher Scientific's Custom Services facility (Madison, WI). A single lot of human HepaRG cells (Thermo Fisher Scientific, Frederick, MD) was used for the cell culture experiments. 96-well format collagen type I coated plates of human HepaRG cells were prepared using established methods. Briefly, cryopreserved HepaRG cells were thawed, plated at a density of approximately 100,000 cells/well in HepaRG Thaw, Plate, and General Purpose media (HPRG770, Thermo Fisher Scientific), and incubated for 48 hours. 0.5% DMSO was selected as vehicle control to balance the requisite need of DMSO in HepaRG cultures to maintain differentiation (for example, baseline metabolism, proportions of hepatocytes vs. cholangiocytes), while enabling further hepatic receptor pathway activation (for example, PXR and CAR) in response to chemical exposure. 48 hours after plating, the culture medium was replaced with HepaRG Serum-Free Incudtion Media. Cells were exposed to each test chemical in duplicate and maintained in CO2 incubators for another 48 hours. Chemical plates were thawed to room temperature and 200x concentrations of treatment groups were prepared. 8-point conentration-reponse curves were made with the highest exposure at 100 uM, followed by half-log dilutions, all in 0.5% DMSO. Each test plate contained variouse controls, induction positive controls (1mM phenobarbital), cytotoxicity positive controls ([…] aflatoxin B1), vehicle controls (0.5% DMSO), and total lysis controls (0.5% DMSO). Cell morphology images were taken using an Essen IncuCyte FLR automated microscope, with six 96-well plates imaged in about 24 minutes. Images were captured and exported and JPEG files. Spent culture media was transfered to black-well plates for the LDH assay, and remaining media was sorted at -80 C for later use. Cells were treated with RLT buffer and frozen until shipped for gene expression analysis. Total RNA was isolated from the cell suspension in 75 uL of Buffer RLT (Qiagen, Germantown, MD 20874) by Quintiles/Expression Analysis (Durham, NC) using a custom isolation procedure. Total RNA from each plate well was transferred to a preamplification plate. Fluidigm's 96.96 Dynamic ArrayTM (Fluidigm, Amsterdam, the Netherlands) technology was used for gene expression analyses by quantitative reverse transcription polymerase chain reaction (qRT-PCR, performed by Quintiles/Expression Analysis, Durham, NC)89. Standard TaqManTM Assays (Applied Biosystems/ThermoFisher Scientific, Foster City, CA) were used to assess the expression of 93 genes selected based on their selectivity and sensitivity to important hepatic receptors known to be modulated by environmental chemicals; importance in human hepatocyte functionality; and hepatotoxicity. Three "housekeeping" endogenous control genes were also included and used for normalization: actin beta (ACTB), Glyceraldehyde 3 phosphate dehydrogenase (GAPDH) and RNA Polymerase II Subunit A (POLR2A). qRT-PCR was conducted according to the manufacturer's protocol.
In the case of `Cc1cccc(Nc2cc(Cl)nc(SCC(=O)O)n2)c1C`, the molecule was called inactive.

Take `C[C@]12C=CC(=O)C=C1CC[C@@H]1[C@@H]2C(=O)C[C@@]2(C)[C@H]1CC[C@]2(O)C(=O)CO`: the outcome was inactive.

Take `NCCO`: the result was inactive.

Turning to `CCCCCCCCCCCCCCCC`, the call was inactive.

As to `CC1(C)CC(N=C=O)CC(C)(CN=C=O)C1` (stereo not given), the result was inactive.

With `Nc1nc(N)c2nc(CNc3ccc(C(=O)N[C@@H](CCC(=O)O)C(=O)O)cc3)cnc2n1`, the molecule was classed as inactive.

On to `O=c1c(O)c(-c2ccc(O)c(O)c2)oc2cc(O)cc(O)c12`, for which the outcome was inactive.

Turning to `CN[C@H]1CC[C@@H](c2ccc(Cl)c(Cl)c2)c2ccc(S(N)(=O)=O)cc21`, the outcome was inactive.

`COc1cc(-c2nc(NC(=O)c3cc4cc(C)cc(C)c4n3CC(=O)O)sc2CCC2CCCCC2)c(OC)cc1Cl`: the AC50 is 19.8 µM (active).

`Cc1ccc(N(C)C)cc1`: the molecule was classed as inactive.

On to `Nc1ccc2c(c1)C(=O)c1ccccc1C2=O`, for which the molecule was called inactive.

`COc1cc(C=O)ccc1O`: the molecule was classed as inactive.

`COc1ccc2c(c1)c(CC(=O)O)c(C)n2C(=O)c1ccc(Cl)cc1`: the result was inactive.

Consider `CC(=O)C(C)=CC1C(C)=CCCC1(C)C` (stereo not given), for which the molecule was classed as inactive.

As to `NCC1(Cc2noc(=O)[nH]2)CCCCC1`, the molecule was called inactive.

`CCCCCCOCCO`: the result was inactive.

`Cc1cc(NC(=O)C(=O)O)cc(C)c1Oc1ccc(O)c2c1CCC2`: the molecule was called inactive.

Regarding `NC(=O)Cn1c(=O)cc(CCN2CCN(c3nccc4sccc34)CC2)c2ccc(F)cc21`, the molecule was classed as inactive.

Take `CC(=O)OC/C=C(\C)CCC=C(C)C`: the outcome was inactive.

In the case of `COc1ccc(S(=O)(=O)N2C(=O)[C@@](c3ccccc3OC)(N3C[C@H](O)C[C@H]3C(=O)N(C)C)c3cc(Cl)ccc32)c(OC)c1`, the AC50 was 11.5 µM (active).

For `Cc1nc(C)nc(N2C[C@@H](C)N(c3ccnc([C@@H](C)O)n3)[C@@H](C)C2)n1`, the molecule was called inactive.

`CCOc1ccc2c(c1)C(C)=CC(C)(C)N2`: the result was inactive.

Take `Cc1nc(-c2ccc3c(c2)CCN(CCC2CCC(NC(=O)/C=C/c4ccc(F)cc4)CC2)CC3)no1` (stereo not given): the result was inactive.

For `CC(CO)OC(C)CO` (stereo not given) (tested in a mixture with another compound), the molecule was called inactive.

As for `CC1(C)NC(=O)NC1=O`, the result was inactive.

Regarding `CN1CCCC1=O`, the outcome was inactive.

Consider `CCCCCCCCCCCCCCCCCC(=O)O`, for which the molecule was classed as inactive.

Take `Cc1ccc(Cl)cc1`: the call was inactive.

Consider `Clc1cc(Cl)c(Cl)cc1Cl`, for which the result was inactive.

Consider `O=[N+]([O-])C(CO)(CO)CO`, for which the call was inactive.

As to `C[Si]1(C)O[Si](C)(C)O[Si](C)(C)O[Si](C)(C)O1`, the outcome was inactive.

As for `CCCCCCC(=O)OCC`, the molecule was called inactive.

For the molecule `COCCOC[C@H](CC1(C(=O)NC2CCC(C(=O)O)CC2)CCCC1)C(=O)Oc1ccc2c(c1)CCC2` (stereo not given in full), the molecule was called inactive.

Turning to `O=C(N[C@@H](Cc1ccccc1)[C@@H](O)C(=O)N1C[C@@H](O)[C@@H](O)C1)c1cc2cc(Cl)ccc2[nH]1`, the AC50 is 9.92 µM (active).

Consider `CN1CCN(Cc2cc(-c3ccc4[nH]c(=O)oc4c3)co2)[C@@H](c2ccc(F)cc2)C1`, for which the outcome was inactive.

Take `CCCCCCCCCCCCCO`: the outcome was inactive.

With `O=C(OCCCCCOC(=O)c1ccccc1)c1ccccc1`, the molecule was called inactive.

On to `Cc1ccc(C)c(C)c1`, for which the result was inactive.

For the molecule `COc1ccc(C)cc1N`, the call was inactive.

Regarding `Cc1oc(-c2ccccc2)nc1CCOc1cccc2c1ccn2CCC(=O)O`, the AC50 was 9.92 µM (active).

For the origin of these results see PubChem BioAssay (EPA / NIEHS).
